PubChem BioAssay AID2384 (Southern Research Specialized Biocontainment Screening …, 2010)
The campaign covered roughly 2,300 compounds. About 1,100 (48%) were called active. How the calls were made is not given here. The set was probably picked from earlier hits. This is one part of the list. Entries that show only a call come without a potency. Potency and affinity values are given separately.

Test: S. typhi counter-screen signal inhibition – fluorescence, 4 h, counter-screen for PhoP regulon inhibitor project, dose response (AID 2384)
Conditions: S. typhi GFP reporter counter-screen; series mostly up to 150 µM

Row | SMILES | inhibition
1 | CC1(C)CC(=O)C(C(=O)/C=C/NCCc2ccccc2)C(=O)C1 | inactive
2 | Cc1ccc(-c2cc(N)nc(-c3ccccc3)c2)cc1 | inactive
3 | O=C(O)c1ccc(NC2=C(Cl)C(=O)c3ccccc3C2=O)cc1 | inactive
4 | O=C1C(SCCO)=C(SCCO)C(=O)c2ccccc21 | inactive
5 | CC(C)C(NS(=O)(=O)c1cccc2nsnc12)C(=O)N1CCn2c1nc1ccccc12 (stereo not given) | inactive
6 | COc1cccc(N2CCN(C(=S)NCc3ccco3)CC2)c1 | inactive
7 | COc1ccc(Nc2nc(-c3ccccc3)nc3ccccc23)cc1S(=O)(=O)N1CCOCC1 | inactive
8 | C=CCn1c(O)c(N=NC(=O)c2cccnc2)c2cc(Br)ccc21 | inactive
9 | COc1cccc(C(=O)CC(=O)C(=O)Nc2cc(OC)c(OC)c(OC)c2)c1 | inactive
10 | Cc1cc(C)cc(N(C(=O)CNC(=O)c2cccs2)C(C(=O)NC2CCCC2)c2cccnc2)c1 (stereo not given) | inactive
11 | CCc1c(C)nc2cc(-c3cc(OC)cc(OC)c3)nn2c1N1CCCC1 | inactive
12 | CCN1CCc2c(C#N)c(NCc3ccccc3)nc(NCCO)c2C1 | inactive
13 | Cc1[nH]nc2c1C(C1CC=CCC1)C(C#N)=C(N)O2 (stereo not given) | inactive
14 | C#CC(=O)N(c1cccc(OC)c1)C(C(=O)NC1CCCC1)c1cccs1 (stereo not given) | inactive
15 | COc1ccc(CCC(=O)NCc2cn3ccccc3n2)cc1 | inactive
16 | O=C(CCCc1ccccc1)Nc1cccnc1 | inactive
17 | COc1ccc(-c2nc3ccc(C(=O)NCC(OC)OC)cc3nc2-c2ccc(OC)cc2)cc1 | inactive
18 | S=C(Nc1ccccc1Cl)N(Cc1ccccc1)Cc1ccccn1 | inactive
19 | COCCCNC(=O)c1cc(OC)c(OC)c(OC)c1 | inactive
20 | CCOCCCNC(=O)C(c1ccc(OC)cc1)N(Cc1cccs1)C(=O)c1ccccn1 (stereo not given) | inactive
21 | O=c1c2ccccc2ncn1Cc1ccc(Cl)cc1 | inactive
22 | CCOC(=O)CSc1nnc2c(n1)C1(C)CCC2C1(C)C (stereo not given) | inactive
23 | O=C(O)/C=C/c1cn(-c2ccccc2)nc1-c1cc2ccccc2oc1=O | inactive

Row | SMILES | inhibition
24 | Cc1ccc(OCC(=O)N2CCN(S(C)(=O)=O)CC2)cc1 | inactive
25 | CCC(C)(C)NC(=O)COc1ccc(C(=O)c2ccccc2)cc1 | inactive
26 | Cc1cccc(OCC(=O)NNc2c3ccccc3nc3ccccc23)c1 | inactive
27 | CCOc1ccc(NC(=O)CN(C)S(=O)(=O)c2cccs2)cc1 | inactive
28 | COc1ccc(Cl)cc1S(=O)(=O)N1CCN(C(=O)c2ccco2)CC1 | inactive
29 | CCOC(=O)N1CCN(CC(=O)Nc2ccc(F)cc2F)CC1 | inactive
30 | CCOC(=O)N1CCN(C(=S)NC(=O)c2ccc(Br)cc2)CC1 | inactive
31 | CCOC(=O)c1ccc(S(=O)(=O)N2CCN(CCC#N)CC2)cc1 | inactive
32 | COc1ccc(N(CCCN2C(=O)c3cccc4cccc(c34)C2=O)C(=O)c2cccnc2)cc1 | inactive
33 | C/C(=N\NC(=O)COc1ccccc1[N+](=O)[O-])c1cccs1 | inactive
34 | O=C(Cn1c(=O)oc2cc(S(=O)(=O)N3CCCC3)ccc21)N1CCN(c2ccccc2F)CC1 | inactive
35 | CC1CCCN(C(=O)Cn2c(=O)oc3cc(S(=O)(=O)N4CCCCC4)ccc32)C1 (stereo not given) | inactive
36 | CCn1cc(C(=O)O)c(=O)c2cc(F)c(N3CCN(C(=S)NC(=O)c4ccccc4F)CC3)cc21 | inactive
37 | CCN(CC)c1cc(C)c2cc(NC(=O)c3ccccc3F)ccc2n1 | inactive
38 | N=C1c2ccccc2CN1c1ncccn1 | inactive
39 | COCCCNc1c2c(nc3nnnn13)CCCC2 | inactive
40 | CCN(CC)S(=O)(=O)c1ccc(N2CCOCC2)c(C(=O)O)c1 | inactive
41 | CCN(CC)CCOC(=O)c1cc(Cl)c(N)cc1OC | inactive
42 | COc1ccc(C(CC(=O)O)NC(=O)C2CCCCC2)cc1 (stereo not given) | inactive
43 | COc1ccc(CCNC(=O)Cn2c(=O)n(CC3CCCO3)c(=O)c3ccccc32)cc1OC (stereo not given) | inactive
44 | COc1ccc(OC)c(-c2cc(C(=O)Nc3ccc(F)cc3F)no2)c1 | inactive
45 | Cc1nc(N2CCOCC2)c2c(C)c(C(=O)Nc3ccccc3C(F)(F)F)sc2n1 | inactive
46 | O=C(Cn1nc(Cl)nc1Cl)c1ccc([N+](=O)[O-])cc1 | inactive

Row | SMILES | inhibition
47 | CC1CC(C)CN(S(=O)(=O)c2ccc3c(c2)oc(=O)n3CC(=O)N(C)Cc2ccccc2)C1 (stereo not given) | inactive
48 | Cc1cc(=O)n2nc(N3CCCC(C(=O)NC4CCCCC4C)C3)sc2n1 (stereo not given) | inactive
49 | Cc1nnc(SCC(=O)Nc2cc(S(=O)(=O)N3CCCC3)ccc2Cl)s1 | inactive
50 | CCOc1ccc(S(=O)(=O)N2CCC(C(=O)NCCN3CCOCC3)CC2)cc1C | inactive
51 | CCCCCCCCn1ccc(=N)cc1 | inactive
52 | CCN(CC)CCn1nc(C)nc1-c1ccccc1O | inactive
53 | CCN1c2ccccc2NC2N=C(OC)C(c3ccccc3)C21 (stereo not given) | inactive
54 | O=C(Nc1ccc(F)cc1)c1ccc2snnc2c1 | inactive
55 | Clc1ccc(CN2CCN(/N=C/c3ccco3)CC2)cc1 | inactive
56 | C=CCn1c(C)cc(C(=O)CSc2n[nH]c(N)n2)c1C | inactive
57 | COc1ccc(NC(=O)N2CCc3ccccc32)cc1 | inactive
58 | O=C(CCl)NC1CCCc2ccccc21 (stereo not given) | inactive
59 | Cc1c(-n2cc(C(=O)c3ccccc3O)cc(C#N)c2=O)c(=O)n(-c2ccccc2)n1C | inactive
60 | Cc1c(NC(=O)OCc2ccccc2)c(=O)n(-c2ccccc2)n1C | inactive
61 | Cc1csc2ncc(C(=O)Nc3ccon3)c(=O)n12 | inactive
62 | O=C(CCn1cccc1)Nc1ccc(OC(F)(F)F)cc1 | inactive
63 | O=C(O)C1CCCCC1C(=O)NCCc1ccncc1 (stereo not given) | inactive
64 | O=C(Nc1ccc(S(=O)(=O)N2CCCC2)cc1)c1cccnc1 | inactive
65 | N/C(=N\OC(=O)C(c1ccccc1)c1ccccc1)c1ccncc1 | inactive
66 | CCOC(=O)C(O)(NC(=O)c1cccnc1)C(F)(F)F (stereo not given) | inactive
67 | N/C(=N\OC(=O)COc1ccc2ccccc2c1)c1ccccn1 | inactive
68 | COc1ccc(N(C(=O)c2cccnc2)S(=O)(=O)c2ccc(F)cc2)cc1 | inactive
69 | O=C(O)c1[nH]c2ccc(Br)cc2c1CCN1C(=O)c2cccc([N+](=O)[O-])c2C1=O | inactive

Row | SMILES | inhibition
70 | CCOC(=O)C(NC(C)=O)(OCc1ccc(F)cc1)C(F)(F)F (stereo not given) | inactive
71 | COc1cccc(/C=N/NC(=O)CNC(=O)CCc2ccccc2)c1O | inactive
72 | COc1ccc(C2CC(=O)N3CN(Cc4ccco4)CSC3=C2C#N)cc1 (stereo not given) | inactive
73 | C=CCNC(=O)NC(=O)COC(=O)/C(C#N)=C/c1ccc(OC)cc1 | inactive
74 | N/C(=N\OC(=O)N1CCOCC1)c1ccccc1 | inactive
75 | O=C(Nc1cccc(OCC(=O)N2CCOCC2)c1)c1cccc([N+](=O)[O-])c1 | inactive
76 | CC(C)(C)c1ccc(NC(=O)COc2ccc(-n3ccnc3)cc2)cc1 | inactive
77 | CCC(C)(c1ccc(C(=O)OC)s1)c1ccc(C(=O)OC)s1 | inactive
78 | CCOC(=O)C1CCN(Cc2nc(-c3ccc(OC)c(OC)c3)no2)CC1 | inactive
79 | CC1=C([N+](=O)[O-])C(c2ccccc2)C2=C(N1)c1ccccc1C2=O (stereo not given) | inactive
80 | CCSC1=NCN(CCCC(=O)O)CN1 | inactive
81 | Cc1ccc(CNC(=O)CCC(=O)Nc2nnc(C)s2)cc1 | inactive
82 | COc1ccc(CC(=O)Nc2ncc([N+](=O)[O-])s2)cc1OC | inactive
83 | O=C(Nc1ccc(N2CCOCC2)cc1)c1ccc(S(=O)(=O)NCc2ccco2)cc1 | inactive
84 | O=C(NCc1ccccn1)c1nc(Cn2ccc([N+](=O)[O-])n2)no1 | inactive
85 | CC(C)NC(=O)Nc1ccc(Br)cc1Cl | inactive
86 | CCC1Oc2ccc(C)cc2N(CC(=O)NCC2COc3ccccc3O2)C1=O (stereo not given) | inactive
87 | CCS(=O)(=O)N1CCN(C(=O)c2ccco2)CC1 | inactive
88 | CCOc1ccc(NC(=O)c2ccc(N)cc2)cc1 | inactive
89 | CSCCC(NC(=O)c1ccc(Br)cc1)C(=O)O (stereo not given) | inactive
90 | CCCCOc1ccc(OCCNC(=O)c2ccco2)cc1 | inactive
91 | CCCN(CCC)CC(=O)Nc1cccc2c1OCO2 | inactive
92 | Cc1nc2ccccn2c1/C(O)=C1\C(=O)C(=O)N(CCN2CCOCC2)C1c1cccnc1 (stereo not given) | inactive

Row | SMILES | inhibition
93 | COc1cccc(C(=O)N(CN2CCCC2=O)c2cc(C)on2)c1 | inactive
94 | CCCCCCC(=O)N(O)C1CC(=O)N(Cc2ccccc2)C1=O (stereo not given) | inactive
95 | COc1cc(C)nc(N2CCCC(C(=O)NCC(C)C)C2)n1 (stereo not given) | inactive
96 | CCN1C(=O)NC(c2ccccc2)C1=O (stereo not given) | inactive
97 | O=C(Cn1cc(/C=C\[N+](=O)[O-])c2ccccc21)Nc1ccccc1 | inactive
98 | O=C(Cn1cnc2cc([N+](=O)[O-])ccc2c1=O)Nc1ccccc1Cl | inactive
99 | O=[N+]([O-])c1ccc(CN2CCSCC2)cc1 | inactive
100 | CCOc1ccc2ccccc2c1C(=O)N[C@@H]1C(=O)N2[C@@H]1SC(C)(C)[C@@H]2C(=O)O | inactive
101 | O=C(CN(CCc1ccccc1)C(=O)CNS(=O)(=O)c1ccc(F)cc1)NCC1CCCO1 (stereo not given) | inactive
102 | CCOc1cc(C2NC(=O)N(C)C(C)=C2[N+](=O)[O-])ccc1OC(C)=O (stereo not given) | inactive
103 | COc1ccccc1/C=N/N1C(=O)c2cccc3cccc(c23)C1=O | inactive
104 | O=C(c1ccccc1F)N1C(=O)c2cccc3cccc1c23 | inactive
105 | COCc1[nH]nc2c1C(c1ccc(OC)cc1)C(C#N)=C(N)O2 (stereo not given) | inactive
106 | Cn1c(C(O)c2ccccc2F)nc(Cl)c1Cl (stereo not given) | inactive
107 | Cc1cc(Br)cc2cn[nH]c12 | inactive
108 | CC(C)c1c(O)nc(SCC(=O)N2CCOCC2)[nH]c1=O | inactive
109 | Cc1cc(C(=O)Cn2cncn2)c(C)n1CCc1ccc(F)cc1 | inactive
110 | CC(C)(C)SCCNC(=O)c1ccccc1 | inactive
111 | O=C1C2=C(Nc3ccccc3SC2c2ccco2)c2ccccc21 (stereo not given) | inactive
112 | Brc1ccc2nc(-c3c[nH]c4ccccc34)cn2c1 | inactive
113 | c1csc(-n2nc3ccccc3n2)c1 | inactive
114 | O=S(=O)(Nc1ncccn1)c1ccc(NC(=S)Nc2ccccc2Cl)cc1 | inactive
115 | CCNC(=S)Nc1cc(-c2ccc(Cl)cc2)[nH]n1 | inactive
